High-throughput results (PubChem BioAssay)
This is a sample that favours compounds with a hit; in the whole collection about 5.6% have one here.
ALR inh: human ALR oxidase inhibition via reduced H2O2 | purified ALR, DTT oxidation, H2O2 HRP-luminol luminescence | P55789 | hit rate 3.8% among 290,000 | inhibition, % (no concentration beside the values);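 active = mean replicate inhibition above about 79%, with every replicate also reaching it, limit read from the data; inconclusive = only one of the two criteria met; inactive = mean below limit and not every replicate reaching it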
Target sequence (P55789 whole entry, looked up): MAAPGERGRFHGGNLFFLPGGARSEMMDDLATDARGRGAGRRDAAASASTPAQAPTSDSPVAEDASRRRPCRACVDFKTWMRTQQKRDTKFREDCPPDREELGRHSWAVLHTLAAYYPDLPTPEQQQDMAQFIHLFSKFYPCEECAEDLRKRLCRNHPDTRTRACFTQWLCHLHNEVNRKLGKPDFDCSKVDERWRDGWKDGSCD
PHOSPHO1 block: PHOSPHO1 (human) inhibition | inhibition, % at 13.3 µM | hit rate 1.1% among 290,000 | Q8TCT1 | AID 1565 | recombinant PHOSPHO1, absorbance phosphatase assay; in the data active = inhibition above about 60%
Target sequence (Q8TCT1 whole entry, looked up): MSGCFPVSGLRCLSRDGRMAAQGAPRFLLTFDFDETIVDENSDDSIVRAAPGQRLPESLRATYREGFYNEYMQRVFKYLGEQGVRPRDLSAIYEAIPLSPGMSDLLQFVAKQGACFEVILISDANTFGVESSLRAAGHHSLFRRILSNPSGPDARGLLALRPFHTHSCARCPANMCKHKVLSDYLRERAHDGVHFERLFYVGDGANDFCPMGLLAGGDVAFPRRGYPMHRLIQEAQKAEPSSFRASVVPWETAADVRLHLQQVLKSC
M18AAP inhibitor: PfM18AAP enzyme inhibition; recombinant PfM18AAP, H-Glu-NHMec fluorogenic cleavage; inhibition, % at 7.35 µM; hit rate 1.2% among 290,000; AID 1822;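 active = inhibition above the campaign mean inhibition over all tested compounds plus 3 SD, cut at about 28% in these data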;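 also: 0% = plate median of test compound wells and 100% = 2 mM ZnCl2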
Cardio protect: protects H9c2 cardiomyocytes from peroxide injury | AID 588492 | hit rate 0.63% among 360,000 | H2O2 injury protection, ATPLite, 2 h | protection from H2O2 cell death, % at 20 µM;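 active = compounds giving at least 50% protection of heart cells from peroxide-induced death in the single-dose screen, raw or plate-pattern-corrected value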;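 also: 0% = DMSO wells with peroxide and 100% = DMSO wells without peroxide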
PfG6PD inh: PfG6PD (Plasmodium falciparum) enzyme inhibition; PfGluPho enzyme, NADPH resazurin-diaphorase fluorescence; inhibition, % at 20 µM; hit rate 0.78% among 350,000;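 active = inhibition reaching at least a set limit at 20 µM in the primary screen, cut at about 59% in these data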;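 also: 0% = DMSO wells with substrate and 100% = DMSO wells lacking glucose-6-phosphate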
PfGluPho conf: PfG6PD inhibition, single-dose confirmed | shares compounds with PfG6PD inh | inhibition, % at 20 µM | recombinant PfGluPho, NADPH-diaphorase-resazurin fluorescence | hit rate 34% among 2,400;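 active = inhibition of at least 50% at 20 µM in any single replicate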;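 also: 0% = DMSO with substrate and 100% = DMSO lacking glucose-6-phosphate substrate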
Diaphorase 10uM: diaphorase inhibition or oxidation at 10 uM NADPH. shares compounds with PfG6PD inh. diaphorase-coupled resazurin reduction, fluorescence, NADPH 10 uM. inhibition, % at 20 µM. hit rate 39% among 820;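 active = average inhibition reaching 50% or more with the compound at 20 µM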;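 also: resorufin red fluorescence formed as diaphorase reduces resazurin using NADPH; 0% = DMSO with enzyme and 100% = DMSO without enzyme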
Diaphorase 30uM: inhibits diaphorase or oxidizes, flagging false PfG6PD hits. shares compounds with PfG6PD inh. Diaphorase/resazurin coupled assay, resorufin fluorescence, 30 uM NADPH. inhibition, % at 20 µM. hit rate 29% among 820. AID 504863;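 active = inhibition averaging 50% or more, tested at 20 µM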;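 also: 0% = DMSO with enzyme and 100% = DMSO wells lacking diaphorase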
* = called active by the depositor; ? = inconclusive; nt = no result shown.

SMILES	ALR inh	PHOSPHO1 block	M18AAP inhibitor	Cardio protect	PfG6PD inh	PfGluPho conf	Diaphorase 10uM	Diaphorase 30uM
O=C(Nc1ncc([N+](=O)[O-])s1)c1cccc([N+](=O)[O-])c1	98*	44	3	-20	103*	89*	77*	69*
Cc1ccc(-c2nc3cnccn3c2Nc2ccc3c(c2)OCO3)o1	nt	10	27	4	22	nt	nt	nt
Cc1cccc(/C=N\NC(=O)c2sccc2-n2cccc2)c1	5	-6	-7	-14	71*	42	nt	nt
COc1ccc2cc(CN(Cc3ccco3)C(c3nnnn3C3CCCCC3)C(C)C)c(=O)[nH]c2c1 (stereo not given)	4	0	13	14	5	nt	nt	nt
CC(=O)Nc1ccc(-c2csc(NC(=O)Cc3cccc(F)c3)n2)cc1	nt	19	-2	4	5	nt	nt	nt
COc1ccc2nc3cc(Cl)ccc3c(Nc3ccc(O)c(CN4CCN(C)CC4)c3)c2c1	nt	nt	nt	-14	109*	45*	33	40
O=S(=O)(c1cccs1)N1CCCc2cccc(O)c21	45	12	-3	0	93*	26	nt	nt
CCCCn1c(N)c(N(CCOC)C(=O)c2cc(-c3ccccc3Cl)nc3ccccc23)c(=O)[nH]c1=O	nt	nt	nt	5	-7	nt	nt	nt
COc1cc(NC(=O)c2sc(C)nc2C)c(OC)cc1NC(=O)c1ccccc1	-15	33	1	48	10	nt	nt	nt
CC1(OC(=O)C2CCCC2)C(=O)C=C2C=C(c3ccsc3)N(CCc3ccccn3)C=C2C1=O (stereo not given)	-65	35	nt	6	70*	39	nt	nt
N#Cc1ccc2c(=O)n(-c3ccccc3)sc2c1	nt	nt	nt	-32	123*	108*	5	-6
COc1ccc(NC(=O)C2C(=O)N(CCO)C3(C)CC2c2ccccc2O3)cc1 (stereo not given)	1	-19	-8	5	69*	18	nt	nt
CCOc1ccc(-c2c(=O)n(O)c3ccccc3[n+]2[O-])cc1	-1	28	2	-1	61*	17	nt	nt
Cc1cc(C(=O)N/N=C/c2cccc([N+](=O)[O-])c2)c(C)n1-c1ccccc1	46	0	6	-8	60*	28	nt	nt
Cc1nc2c(=O)[nH]c(=S)n(C)c2nc1C	5	-18	10	-2	65*	35	nt	nt
CC(=O)OCC(=O)C1(O)CCC2C3CC(C)C4=CC(=O)C=CC4(C)C3=CCC21C (stereo not given)	nt	nt	nt	2	61*	40	nt	nt
CSCCC(NC(=O)c1ccccc1Br)C(=O)NNC(=O)C1COc2ccccc2O1 (stereo not given)	nt	nt	nt	7	-19	nt	nt	nt
CC1CN(C(=O)COC(=O)CSc2ccc([N+](=O)[O-])cc2)CC(C)O1 (stereo not given)	nt	nt	nt	0	60*	-4	nt	nt
O=C(Nc1ccc(NC(=O)c2ccc([N+](=O)[O-])o2)cc1Cl)c1ccco1	nt	-9	4	-9	-2	nt	nt	nt
CC1(OC(=O)CCc2ccccc2)C(=O)C=C2C=C(c3ccc(C#N)cc3)N(Cc3ccccc3)C=C2C1=O (stereo not given)	nt	0	nt	7	84*	36	nt	nt
COc1ccc(NC(=O)CCN2CCN(S(=O)(=O)c3ccc(C(C)C)cc3)CC2)cc1	-18	7	0	-6	-19	nt	nt	nt
CN(C)C(CNC(=O)c1ccc(S(=O)(=O)Nc2cccc(C(F)(F)F)c2)cc1)c1ccco1 (stereo not given)	-3	nt	nt	-7	-21	nt	nt	nt
Cc1[nH]c(C)c(S(=O)(=O)N2CCCCC2C)c1C(=O)N1CCCC1 (stereo not given)	-1	49	3	4	-1	nt	nt	nt
OC(CN1CC=C(/C=C/c2ccc(Br)cc2)CC1)c1ccccc1 (stereo not given)	1	30	3	-4	-4	nt	nt	nt
CC1CCCC(NC(=O)/C=C/c2c(F)cccc2Cl)C1C (stereo not given)	-9	nt	nt	-1	0	nt	nt	nt
SMILES	ALR inh	PHOSPHO1 block	M18AAP inhibitor	Cardio protect	PfG6PD inh	PfGluPho conf	Diaphorase 10uM	Diaphorase 30uM
NC(=NCc1ccccc1)NN=Cc1ccnc2ccccc12	nt	nt	nt	-10	nt	nt	nt	nt
CCCS(=O)(=O)NC(=O)C1(C)CCN(C(=O)c2cc(-c3cccs3)oc2C)C1 (stereo not given)	nt	nt	nt	-3	nt	nt	nt	nt
COc1ccc(Br)c(OC)c1C(=O)NC(=O)Nc1nc(C)cc(C)n1	1	40	2	4	106*	74*	68*	65*
CN(C)Cc1c[nH]c2nc[nH]c(=O)c12	nt	nt	nt	3	6	nt	nt	nt
COCCCN1C(=O)C(CC(=O)NC2CCCC2)CC(C(=O)N(C(C)C)C(C)C)=C1C (stereo not given)	nt	nt	nt	4	nt	nt	nt	nt
Nc1cc(-c2ccncc2)c[nH]c1=O	12	6	0	-12	64*	30	nt	nt
Cc1nnc(N/N=C/c2ccc(-c3ccccc3F)o2)n1N	15	-25	52*	-4	67*	56*	22	20
CC1(OC(=O)CCc2ccccc2)C(=O)C=C2C=C(c3ccc(C#N)cc3)N(C3CC3)C=C2C1=O (stereo not given)	nt	22	nt	4	83*	49	nt	nt
CC(C)Cn1c(SCC(=O)Nc2cccnc2Cl)nnc1-c1ccco1	0	nt	nt	8	-4	nt	nt	nt
CCOC(=O)c1cnc2ccc(C)cc2c1Sc1ccccc1C(=O)OC	5	15	2	-6	104*	48*	44	39
CC1CCN(S(=O)(=O)c2nnc(NC(=O)c3cccc(Cl)c3)s2)CC1	0	33	-5	-27	86*	42	nt	nt
CC(=O)C[C@H](O)CC(=O)[C@H]1OC(=O)CCCCCCCCc2ccccc21	-3	nt	nt	-4	4	nt	nt	nt
CNC(=S)Nc1ccc2[nH]c(=O)[nH]c2c1	52	38	1	0	8	nt	nt	nt
CCn1c(N)c(C(=O)NCC2CCCO2)sc1=S (stereo not given)	99*	100*	-14	8	61*	40	nt	nt
Cc1ccc(O)c(C(=O)c2cnn(C(=O)COc3ccc(Cl)cc3)c2)c1	-1	-5	15	0	-17	nt	nt	nt
Brc1ccc(C2C3=C(Nc4ncnn42)c2ccccc2OC3c2ccncc2)cc1 (stereo not given)	-2	19	-6	22	83*	54*	52*	57*
CC(Oc1ccc(F)cc1)C(=O)Nc1cc(S(=O)(=O)N2CCCCC2)ccc1N1CCOCC1 (stereo not given)	-2	nt	nt	0	21	nt	nt	nt
CCCCCCn1c(=O)n2n(c1=O)[C@@H]1CN(S(=O)(=O)c3ccc(C)cc3)C[C@]1(O)[C@@H](OC(=O)NCC1CCCCC1)C2	nt	nt	nt	0	65*	-26	nt	nt
CCc1ccc(S(=O)(=O)Nc2cc(SCC(=O)O)c(O)c3ccccc23)cc1	45	53	-18	-32	89*	81*	34	21
Cc1ccc2nc(SC(C)C(=O)NC3CCCc4ccccc43)[nH]c2c1 (stereo not given)	nt	-21	2	-6	76*	44	nt	nt
S=c1cnc2ccccc2[nH]1	-25	-55	24	-6	64*	4	nt	nt
N=C(N)c1ccc(N=Nc2c(O)ccc3c2[nH]c2ccccc23)cc1	nt	nt	nt	-8	78*	20	nt	nt
CCOCC(=O)Nc1nnc(COc2ccc(Cl)cc2)s1	-8	95*	-2	0	62*	15	nt	nt
CC(=O)Nc1ccc2c(=O)n(-c3ccccc3)sc2c1	nt	nt	nt	-29	127*	105*	-16	1
